From PubChem BioAssay (Tox21)
Several values for one entry are separate records, joined by “and”; a condition that tells them apart may be missing. Identical values can stand only once. Inconclusive results are not listed. Where a call stands in place of a potency, no number is given. A structure can be active in one record and inactive in another. Activity calls are given as the source filed them. Unless noted, calls follow the shape of the dose curve; as a rule, active = well fitted curve in the direction sought with a large enough effect in the repeat runs; inconclusive = weak or mixed curves; inactive = no such curve, though single readings can be large; an effect the other way counts as inactive or inconclusive.

Assays:
[1] = A CellTox Green Cytotoxicity Assay to monitor cytotoxicity in HEK293 cells - 32 hour (AID 1224881); also: nearly all actives have a fitted effect of over 40% in size; also: potency is read from the fitted curve at half-maximal effect
Method in brief: (§1)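 Homogeneous no-lysis format: HEK293 cell suspension mixed with CellTox Green reagent, seeded, incubated 5 h at 37 C/5% CO2, then dosed by pintool with compound in DMSO.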

[2] = A CellTox Green Cytotoxicity Assay to monitor cytotoxicity in HepG2 cells - 0 hour (AID 1224882); also: nearly all actives have a fitted effect of over 35% in size
Method in brief: (§2)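 Fluorescent DNA-binding dye, 600 HepG2 cells/well, 5 h preincubation then compound in DMSO; same plates read at 0–40 h, 37 C.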

[3] = A CellTox Green Cytotoxicity Assay to monitor cytotoxicity in HepG2 cells - 32 hour (AID 1224883); also: nearly all actives have a fitted effect of over 50% in size; also: potency is read from the fitted curve at half-maximal effect
Method in brief: as §2

[4] = qHTS RealTime-Glo MT Cell Viability Assay in HepG2 cells - 16 hour (AID 1224885); also: nearly all actives have a fitted effect of over 50% in size; also: potency is read from the fitted curve at half-maximal effect
Method in brief: (§3)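 qHTS, HepG2, 600 cells/well, RealTime-Glo (NanoLuc + prosubstrate) added with cells; 5 h preincubation; DMSO compound addition; 37 C; luminescence at 0/8/16/24/32/40 h.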

[5] = qHTS RealTime-Glo MT Cell Viability Assay in HEK293 cells - 24 hour (AID 1224886); also: nearly all actives have a fitted effect of over 50% in size; also: potency is read from the fitted curve at half-maximal effect
Method in brief: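 Assay medium contained NanoLuc luciferase plus cell-permeant prosubstrate, added with HEK293 cells at 600 cells/well. After 5 h at 37 C/5% CO2 compounds were added; plates stayed at 37 C for 40 h with serial luminescence reads.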

[6] = qHTS RealTime-Glo MT Cell Viability Assay in HEK293 cells - 8 hour (AID 1224887); also: nearly all actives have a fitted effect of over 50% in size; also: potency is read from the fitted curve at half-maximal effect
Method in brief: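 Measured as luminescence from the same continuously cultured HEK293 wells at successive time points (0, 8, 16, 24, 32, 40 h) after compound addition. Reagent present from seeding; dosing at 5 h; incubation 37 C.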

[7] = A CellTox Green Cytotoxicity Assay to monitor cytotoxicity in HEK293 cells - 16 hour (AID 1224888); also: nearly all actives have a fitted effect of over 35% in size; also: potency is read from the fitted curve at half-maximal effect
Method in brief: as §1

[8] = qHTS RealTime-Glo MT Cell Viability Assay in HepG2 cells - 0 hour (AID 1224889); also: nearly all actives have a fitted effect of over 50% in size; also: potency is read from the fitted curve at half-maximal effect
Method in brief: as §3

[9] = A CellTox Green Cytotoxicity Assay to monitor cytotoxicity in HepG2 cells - 8 hour (AID 1224890); also: nearly all actives have a fitted effect of over 45% in size; also: potency is read from the fitted curve at half-maximal effect
Method in brief: as §2

[10] = qHTS assay to identify small molecule antagonists of the estrogen receptor alpha (ER-alpha) signaling pathway using the BG1 cell line in the presence of 0.1 nM 17-beta-estradiol - cell viability counter screen (AID 1259241); also: nearly all actives have a fitted effect of over 40% in size; also: potency is read from the fitted curve at half-maximal effect
Method in brief: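 CellTiter-Fluor read (30 min, 37C) on ER-alpha/ERE-luc VM7Luc4E2 cells; 22 hr compound treatment; agonist 0.1 nM E2 final; same-well multiplex.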

[11] = qHTS assay to identify small molecule antagonists of the androgen receptor (AR) signaling pathway using the MDA cell line in the presence of 0.5 nM R1881 - cell viability counter screen (AID 1259242); also: nearly all actives have a fitted effect of over 45% in size; also: potency is read from the fitted curve at half-maximal effect
Method in brief: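 Human breast carcinoma MDA-kb2 cells, cultured without CO2, receive compounds alongside 0.5 nM (final) R1881 agonist. After 16 hr at 37C, viability is taken as live-cell protease signal.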

[12] = target: Estrogen receptor (Homo sapiens) (UniProt P03372); test: qHTS assay to identify small molecule antagonists of the estrogen receptor alpha (ER-alpha) signaling pathway using the BG1 cell line in the presence of 0.1 nM 17-beta-estradiol (AID 1259244); also: nearly all actives have a fitted effect of over 50% in size
Chain of Estrogen receptor (Homo sapiens) (P03372 whole entry, looked up): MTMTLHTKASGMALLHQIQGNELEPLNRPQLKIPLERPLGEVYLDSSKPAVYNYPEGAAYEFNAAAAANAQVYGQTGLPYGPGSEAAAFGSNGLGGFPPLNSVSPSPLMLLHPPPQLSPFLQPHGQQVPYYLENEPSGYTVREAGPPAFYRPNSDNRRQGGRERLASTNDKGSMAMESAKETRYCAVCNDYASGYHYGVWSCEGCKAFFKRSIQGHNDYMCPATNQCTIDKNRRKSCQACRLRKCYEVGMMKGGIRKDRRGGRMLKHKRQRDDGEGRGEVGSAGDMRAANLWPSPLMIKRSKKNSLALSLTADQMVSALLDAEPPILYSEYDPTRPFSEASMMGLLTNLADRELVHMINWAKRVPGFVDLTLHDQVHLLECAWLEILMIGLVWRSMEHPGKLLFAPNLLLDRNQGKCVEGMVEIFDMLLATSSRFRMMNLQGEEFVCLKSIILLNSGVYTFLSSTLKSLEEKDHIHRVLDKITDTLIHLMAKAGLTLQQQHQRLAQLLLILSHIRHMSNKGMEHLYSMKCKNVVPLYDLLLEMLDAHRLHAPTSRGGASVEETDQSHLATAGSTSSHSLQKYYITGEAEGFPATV
Method in brief: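 Seeding of stripped-serum-adapted VM7Luc4E2 cells, 24 h attachment, compound transfer, then 0.1 nM final 17beta-estradiol; after 22 h incubation, ONE-Glo reagent and luminescence reading.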

[13] = qHTS assay to identify small molecule HDAC inhibitors (AID 1259364); also: potency is read from the fitted curve at half-maximal effect;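 also: wild-type HCT-116 cells with endogenous class I/II HDAC activity; nearly all actives have a fitted effect of over 45% in size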
Method in brief: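 After a 2 hr compound incubation (37C, 5% CO2), HCT-116 cells seeded at 1,500/well the day before received HDAC-Glo reagent; signal read as luminescence after 30 min at room temperature.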

[14] = qHTS assay to identify small molecule HDAC inhibitors - cell viability counter screen (AID 1259365)
Method in brief: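 To flag cytotoxic hits, 1,500 wild-type HCT-116 cells per well, plated the day before, receive test compounds for 2hr at 37 C before CellTiter-Glo reagent and a luminescence read.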

[15] = qHTS assay to identify small molecule agonists of the sonic hedgehog signaling (Shh) pathway - cell viability counter screen (AID 1259366); also: nearly all actives have a fitted effect of over 50% in size
Method in brief: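 Fluorescence from CellTiter-Fluor reports live cells in this counter screen. NIH/3T3-derived Gli1-Luc reporter cells receive test compounds for 24hr at 37C; reagent goes in at 23hr.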

[16] = qHTS assay to identify small molecule antagonists of the sonic hedgehog signaling (Shh) pathway - cell viability counter screen (AID 1259367); also: nearly all actives have a fitted effect of over 55% in size; also: potency is read from the fitted curve at half-maximal effect
Method in brief: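 CellTiter-Fluor signal in conditioned medium-stimulated 3T3 Gli1-Luc cells, 23 hr compound exposure, 37C.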

[17] = qHTS assay to identify small molecule agonists of the sonic hedgehog signaling (Shh) pathway (AID 1259368; calls by dose curve;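 also: NIH/3T3-derived 3T3Gli1-Luc cells carrying a stable Gli1-driven firefly luciferase reporter; series mostly up to about 92 µM; nearly all actives have a fitted effect of over 15% in size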)
Method in brief: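 Stable NIH/3T3 Gli1-Luc reporter clone; 24 hr cpd exposure after a 4 hr settling period; luminescence endpoint.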

[18] = qHTS assay to identify small molecule phospholipidosis (PLD) inducers (AID 1259344; active = well fitted curve in the direction sought with a large enough effect; an effect the other way counts as inactive or inconclusive)
Method in brief: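 Accumulated phospholipid, stained red by LipidTOX during 24 h compound treatment of HepG2 cells at 37 C, is quantified from images as pit number and intensity, normalised per cell using Hoechst-stained nuclei.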

[19] = target: Androgen receptor (Homo sapiens) (UniProt P10275); test: qHTS assay to identify small molecule antagonists of the androgen receptor (AR) signaling pathway using the MDA cell line in the presence of 0.5 nM R1881 (AID 1259243)
Chain of Androgen receptor (Homo sapiens) (P10275 whole entry, looked up): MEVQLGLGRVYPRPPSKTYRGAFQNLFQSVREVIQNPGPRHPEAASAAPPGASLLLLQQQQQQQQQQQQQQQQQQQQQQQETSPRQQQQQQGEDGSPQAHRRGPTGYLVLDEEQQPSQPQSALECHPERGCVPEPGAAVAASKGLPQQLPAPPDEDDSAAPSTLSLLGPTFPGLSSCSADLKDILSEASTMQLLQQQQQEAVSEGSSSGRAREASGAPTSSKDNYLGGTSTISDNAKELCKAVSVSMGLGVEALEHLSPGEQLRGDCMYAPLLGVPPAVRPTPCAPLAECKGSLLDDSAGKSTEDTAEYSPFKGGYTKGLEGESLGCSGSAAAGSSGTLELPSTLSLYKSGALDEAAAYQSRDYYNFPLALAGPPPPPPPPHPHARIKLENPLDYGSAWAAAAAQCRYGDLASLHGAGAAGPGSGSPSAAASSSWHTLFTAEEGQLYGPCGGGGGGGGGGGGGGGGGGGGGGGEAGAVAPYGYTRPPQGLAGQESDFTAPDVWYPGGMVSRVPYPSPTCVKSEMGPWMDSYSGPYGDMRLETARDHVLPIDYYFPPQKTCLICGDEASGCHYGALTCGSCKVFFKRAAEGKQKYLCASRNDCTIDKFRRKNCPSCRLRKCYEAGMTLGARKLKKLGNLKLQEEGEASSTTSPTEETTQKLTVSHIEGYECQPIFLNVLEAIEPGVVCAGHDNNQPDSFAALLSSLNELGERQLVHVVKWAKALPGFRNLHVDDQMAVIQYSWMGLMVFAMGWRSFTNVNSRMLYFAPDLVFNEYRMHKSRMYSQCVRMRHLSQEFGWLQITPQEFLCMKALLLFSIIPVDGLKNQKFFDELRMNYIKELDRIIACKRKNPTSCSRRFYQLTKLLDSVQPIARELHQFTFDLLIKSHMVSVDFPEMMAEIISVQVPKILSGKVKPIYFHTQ
Method in brief: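 Cells: MDA-kb2 (MMTV-luc). Stimulus: 0.5 nM R1881. Time: 16 hr, 37C, no CO2. Detection: ONE-Glo luminescence after 30 min at RT.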

[20] = A CellTox Green Cytotoxicity Assay to monitor cytotoxicity in HEK293 cells - 8 hour (AID 1224884); also: nearly all actives have a fitted effect of over 35% in size
Method in brief: as §1

BrCBr
Potency [1]: inactive
Potency [2]: inactive
Potency [3]: inactive
Potency [4]: inactive
Potency [5]: inactive
Potency [6]: inactive
Potency [7]: inactive
Potency [8]: inactive
Potency [9]: inactive
Potency [10]: inactive
Potency [11]: inactive
Potency [12]: inactive
Potency [13]: inactive
Potency [14]: inactive
Potency [15]: inactive
Potency [16]: inactive

CCCCCCCCCBr
Potency [1]: inactive
Potency [2]: inactive
Potency [3]: inactive
Potency [4]: inactive
Potency [5]: inactive
Potency [6]: inactive
Potency [7]: inactive
Potency [8]: inactive
Potency [9]: inactive
Potency [10]: inactive
Potency [11]: inactive
Potency [12]: inactive
Potency [13]: inactive
Potency [14]: inactive
Potency [16]: inactive
Potency [17]: inactive

CCCCCCCCCCCCCCCC[N+](C)(C)C
Potency [1]: 23.7 µM (active) and 43.6 µM (active) and 23.9 µM (active)
Potency [2]: inactive
Potency [3]: 21.1 µM (active) and 19 µM (active)
Potency [4]: inactive and 54.9 µM (active) and 23.9 µM (active)
Potency [5]: 9.42 µM (active) and 21.9 µM (active) and 9.52 µM (active)
Potency [7]: 23.7 µM (active) and 49 µM (active) and 19 µM (active)
Potency [8]: inactive
Potency [9]: 54.9 µM (active) and 21.3 µM (active)
Potency [10]: inactive
Potency [11]: 38.6 µM (active)
Potency [18]: inactive
Potency [13]: inactive
Potency [14]: inactive
Potency [16]: 61.1 µM (active) and inactive
Potency [17]: inactive

CC(=O)c1ccc(-c2ccccc2)cc1
Potency [1]: inactive
Potency [2]: inactive
Potency [3]: inactive
Potency [4]: inactive
Potency [5]: inactive
Potency [6]: inactive
Potency [7]: inactive
Potency [8]: inactive
Potency [9]: inactive
Potency [10]: inactive
Potency [11]: inactive
Potency [19]: 19.3 µM (active)
Potency [12]: inactive
Potency [13]: 24.3 µM (active)
Potency [14]: inactive
Potency [16]: inactive
Potency [17]: inactive

CCOP(=S)(OCC)SCS(=O)(=O)C(C)(C)C
Potency [1]: inactive
Potency [2]: inactive
Potency [3]: inactive
Potency [20]: inactive
Potency [5]: inactive
Potency [6]: inactive
Potency [7]: inactive
Potency [9]: inactive
Potency [10]: inactive
Potency [11]: inactive
Potency [13]: inactive
Potency [14]: inactive
Potency [17]: inactive

CC(C)CC(C)Nc1ccc(Nc2ccccc2)cc1 (stereo not given)
Potency [1]: 48.2 µM (active)
Potency [2]: inactive
Potency [20]: inactive
Potency [5]: 21.5 µM (active)
Potency [6]: 19.2 µM (active)
Potency [7]: inactive
Potency [8]: 24.1 µM (active)
Potency [9]: inactive
Potency [10]: 53.5 µM (active)
Potency [13]: inactive
Potency [14]: inactive
Potency [16]: 16.9 µM (active)
Potency [17]: inactive

CC(=O)[O-].[Tl+]
Potency [1]: inactive
Potency [2]: inactive
Potency [3]: inactive
Potency [4]: inactive
Potency [6]: inactive
Potency [7]: inactive
Potency [8]: inactive
Potency [9]: inactive
Potency [10]: inactive
Potency [11]: inactive
Potency [13]: inactive
Potency [14]: inactive
Potency [15]: inactive
Potency [16]: inactive
Potency [17]: inactive
